# ELG1 genotoxic: induces genotoxicity in HEK293T cells with luciferase-tagged ELG1; HEK293T ELG1-luciferase reporter, luminescence, 16 h; Potency, µM (highest dose often 46 µM), for inactives: at the top dose activity change, positive = activation, most hits filed as activators; 1.3% of 330,000 active; AID 504466; also: % of control where 0% means no effect; nearly all actives have a fitted effect of over 60% in size
#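 ELG1-luciferase HEK293T cells, 2,000/well; compound pinned in; 16 hr, 37 °C, 5% CO2; ONE-Glo, 30 min RT; luminescence on CCD imager.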
# FLuc modulator: firefly luciferase modulation, counter-screen for miR-21 project | Potency, µM (series often up to 57.5 µM), inactives show at the highest dose activity change, negative = inhibition, actives largely listed as inhibitors | 6.9% of 360,000 active | P08659 | purified FLuc, Km substrates, luminescence inhibition;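 also: plate controls were vehicle for no effect and reference inhibitor for full effect; nearly all actives have a fitted effect of over 55% in size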
# Target sequence (P08659 whole entry, looked up): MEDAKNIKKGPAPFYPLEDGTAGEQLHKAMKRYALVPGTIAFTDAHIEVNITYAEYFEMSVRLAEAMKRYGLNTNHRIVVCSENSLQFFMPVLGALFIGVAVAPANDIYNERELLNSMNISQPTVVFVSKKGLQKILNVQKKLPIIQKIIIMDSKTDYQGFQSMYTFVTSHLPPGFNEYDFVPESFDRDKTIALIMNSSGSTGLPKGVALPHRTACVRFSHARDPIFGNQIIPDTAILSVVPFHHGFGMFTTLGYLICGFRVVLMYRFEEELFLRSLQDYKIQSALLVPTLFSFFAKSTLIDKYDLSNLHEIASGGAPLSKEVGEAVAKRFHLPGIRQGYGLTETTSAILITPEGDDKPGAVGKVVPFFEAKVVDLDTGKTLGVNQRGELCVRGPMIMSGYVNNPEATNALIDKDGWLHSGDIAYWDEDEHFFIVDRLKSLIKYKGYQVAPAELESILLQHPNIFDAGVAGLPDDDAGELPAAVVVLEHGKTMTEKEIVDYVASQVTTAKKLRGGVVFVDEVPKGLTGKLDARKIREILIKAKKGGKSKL
#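 Biochemical qHTS of compounds, final roughly 60 µM downward over six points, against 10 nM purified firefly luciferase using Km concentrations of substrates (10 uM D-luciferin, 10 uM ATP) in Tris acetate pH 7.5 buffer; luminescence output.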
# NPC1 promoter act: NPC1 promoter activation; 2.4% of 320,000 active; Potency, µM (highest dose often 9.22 µM), for the others: at the highest dose activation, hits mostly activators; AID 485313; Huh7 NPC1 promoter luciferase reporter, 24 h; also: % of control where 0% means no effect; nearly all actives have a fitted effect of over 60% in size
#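 Luciferase expression driven by the NPC1 promoter was measured in stably transfected Huh7 cells after a 24 h compound incubation, using a luciferase reagent and a luminescence read.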
# Luc counter: blocks Kinase-Glo luciferase, a counter-screen artifact; Q27757; Kinase-Glo luciferase, ATP luminescence, 8 min; Potency, µM (doses to about 38.3 µM), for the others: at the top dose activity change, negative = inhibition, most hits filed as inhibitors; 0.28% of 200,000 active; also: % is scaled to controls: 0 for no effect and ±100 for the full control effect; nearly all actives have a fitted effect of over 60% in size
#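 Inhibition of Kinase-Glo luciferase light generation was assessed at 10 uM ATP in pH 7.2 imidazole buffer, with luminescence measured after eight minutes at ambient temperature.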
# Rab9 promoter act: activators of Rab9 promoter | 2.8% of 320,000 active | Huh7 Rab9 promoter-luciferase reporter, luminescence, 24 h | AID 485297 | Potency, µM (titrated, usually from 9.22 µM), inactives show top-dose activation, negative = inhibition, most hits filed as activators; also: % of control where 0% means no effect; nearly all actives have a fitted effect of over 60% in size
#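 Using Huh7 cells stably transfected with Rab9 promoter–luciferase, compounds were incubated 24 h at 37 °C, 5% CO2; luciferase luminescence was read 10 min after reagent addition.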
# SMN2 splice up: SMN2 splice variant enhancement. Potency, µM (titrated, usually from 46.1 µM), for inactives: top-dose activity change, positive = activation, usual class: activators. HEK293 SMN2-luciferase splicing reporter, luminescence, 30-36 h. 2.8% of 210,000 active; also: % of control where 0% means no effect; nearly all actives have a fitted effect of over 55% in size
#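 HEK293 cells carry an SMN2 […]–luciferase reporter in which exon 7 inclusion puts luciferase in frame. Cells were plated 10-12 h before compound addition, then incubated 30-36 h at 37C. ONE-Glo luminescence was read; sodium butyrate at 4.5 mM final served as control.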
# Numbers without * were called inactive; ? = inconclusive; nt = no result shown; [ ] = another dose, or the depositor's remark. Most compounds without a hit are left out; they make up all but 7.4% or so of the library. Calls follow the shape of the dose curve; as a rule, active = well fitted curve in the direction sought with a large enough effect; inconclusive = small, poorly fitted or top-dose-only effect, or another doubt; inactive = no such curve, though single readings can be large; an effect the other way counts as inactive or inconclusive. Potency is read from the fitted curve at half-maximal effect.
SMILES,ELG1 genotoxic,FLuc modulator,NPC1 promoter act,Luc counter,Rab9 promoter act,SMN2 splice up
Cc1ccc(-c2nc3s/c(=C\c4ccco4)c(=O)n3n2)cc1,-1%,0.76µM*,-4%,-11%,4%,0%
C=CCN(CC=C)c1cnn(-c2nc3ccccc3[nH]2)c(=O)c1Cl,?,6µM*,2µM*,14µM*,0.71µM*,nt
N#Cc1c(/N=C/c2cc3ccccc3s2)sc2c1CCC2,?,?,1.4µM*,-2%,1.4µM*,10µM*
Cc1ccc(NC(=O)Nc2nnc(N(CC(C)C)CC(C)C)s2)cc1Cl,nt,-17%,nt,nt,nt,nt
N#Cc1cccc(NC(=O)C2CCN(c3cnccn3)CC2)c1,nt,-7%,nt,nt,nt,nt
Cc1ccc(NC(=O)C(C)OC(=O)CCN=C2NS(=O)(=O)c3ccccc32)cc1 (stereo not drawn),7%,2%,0%,nt,-3%,nt
O=C(NCc1ccccc1)c1ccc2c(c1)C(=O)N(Cc1cccnc1)C2=O,1%,0%,2%,nt,-1%,nt
CCCn1c(=O)cc(N)n(-c2ccc(OC(F)(F)F)cc2)c1=O,0%,-2%,2%,nt,-6%,nt
O=C(Cc1ccccc1F)Nc1nc(-c2cccnc2)cs1,-8%,-6%,1%,-3%,15%,7%
O=C(Nc1ccccc1C(F)(F)F)c1ncn[nH]1,0%,-4%,0%,nt,0%,nt
O=C1CN(c2nc(-c3cccnc3)nc3scc(-c4ccccc4)c23)CCN1,1%,?,0%,-2%,0%,27%
CCN(CC)c1ccc(/C=N/NC(=O)c2ccc3nc[nH]c3c2)c(O)c1,?,13µM*,-32%,nt,-39%,nt
Cc1nc(Cl)sc1C(=O)Nc1ccc(C(C)(C)C)cc1,?,11µM*,25%,nt,-1%,nt
Cc1ccc(-n2c(O)c(/C=N/Nc3ccc(S(=O)(=O)N4CCOCC4)cc3[N+](=O)[O-])c3ccccc3c2=O)c(C)c1,-14%,24µM*,-7%,?,-15%,-99%
COc1ccc(Nc2nc3ccccc3s2)cc1,?,5.4µM*,2.5µM*,-8%,1.4µM*,10µM*
O=C(c1ccco1)N1CCN(Cc2ccc(Br)cc2)CC1,-6%,-1%,-1%,nt,-5%[1.84 µM],nt
CONC(=O)C1CCN(C(=O)OCc2ccccc2)CC1,5%,-16%,?,3%,?,7.9µM*
O=C1c2ccccc2NC(c2ccc(-c3cccs3)o2)N1O (stereo not drawn),?,12µM*,10%,nt,1%,nt
N#C/C(=N\Nc1ccc(F)cc1)C(=O)C1CC1,-2%,-13%,8%,nt,2%,nt
COc1ccc(-c2cc(C(=O)NC(C)C)no2)cc1,6.5µM*,5.4µM*,2.5µM*,-3%,1.1µM*,13µM*
Cc1cc(O)c(Sc2ncn[nH]2)cc1NS(=O)(=O)c1ccc(Cl)cc1,-1%,4%,0%,nt,2%,nt
Cc1ccc(NC(=O)CSc2ncc(S(=O)(=O)c3ccc(C(C)C)cc3)c(=O)[nH]2)cc1C,nt,?,nt,nt,nt,-3%
O=C1OC(c2ccc(F)cc2)=N/C1=C\c1ccc(Br)o1,0%,6µM*,-11%,0%,-1%,8%
Cc1ccc(C=Nc2ccccc2C#N)s1,9%,1.3µM*,0%,-21%,0%,3%
CC(CNC(=O)CCC(=O)N1CCOc2ccccc21)c1ccccc1 (stereo not drawn),0%,-2%,-10%,nt,11%,nt
SMILES,ELG1 genotoxic,FLuc modulator,NPC1 promoter act,Luc counter,Rab9 promoter act,SMN2 splice up
Cc1ccccc1-n1c(SCc2csc(Nc3ccccc3)n2)nnc1-c1cccnc1,-8%,?,0%,3%,-1%,-13%
CCC(CC)c1nnc(NC(=O)c2ccc3ccccc3n2)s1,?,5.4µM*,?,-3%,?,13µM*
O=C(NCc1ccc(Cl)cc1)c1csc(-c2cccnc2)n1,-8%,0%,5%,nt,-6%,nt
COc1cccc(C(=O)N/N=C/c2cn[nH]c2-c2ccc(OC)cc2OC)c1,-2%,15µM*,-2%,2%,-2%,5%
Cn1c(SCC(=O)Nc2ccc(N3CCOCC3)cc2)nnc1-c1ccco1,1%,17µM*,-4%,nt,2%,nt
CC(CN1CCCCC1)OC(=O)/C=C/c1ccccc1 (stereo not drawn),3%,-10%,1%,nt,6%,nt
CCOC(=O)CSc1nnc(-c2ccc(OC)cc2)o1,nt,17µM*,nt,nt,nt,0%
COc1ccc(-n2cc(C(=O)NCc3ccc(Cl)cc3)c3ccccc3c2=O)cc1,nt,0%,nt,nt,nt,nt
CC1CCC(NC(=O)c2cc3ccccc3cc2O)CC1 (stereo not drawn),13%,5.4µM*,?,nt,2.2µM*,nt
O=C(Nc1n[nH]c(=S)s1)c1ccc2ccccc2c1,?,27µM*,1.1µM*,nt,0.79µM*,nt
COc1cccc(CN2CC(C(=O)NCCc3ccc(C)s3)CCC2=O)c1 (stereo not drawn),-6%,2%,-2%,nt,12%,nt
O=C(CN1C(=O)NC2(CCCC2)C1=O)Nc1nc2ccccc2[nH]1,0%,1%,-5%,nt,0%,nt
Cc1cc(/C=C(\C#N)C(=O)Nc2ccccc2)c(C)n1-c1ccc(F)cc1,nt,2.7µM*,nt,nt,nt,2%
Cc1ccc(NC(=O)CCc2c(C)nn(-c3ccc(N4CCCCC4)nn3)c2C)cc1,10%[9.26 µM],11µM*,1.6µM*,nt,?,nt
CCOc1ccccc1CNC(=O)CN1C(=O)c2cccnc2Oc2ccc(C)cc21,nt,-11%,nt,nt,nt,nt
O=c1cc(O)c2ccc(O)cc2o1,1%,-1%,0%,nt,8%,nt
COc1ccc(/C=C/C(=O)CCC(=O)O)cc1,9%,6.7µM*,?,-2%,2.8µM*,nt
COc1ccc2nc(NC3=NCCC3)sc2c1,?,12µM*,3.5µM*,-5%,3.2µM*,?
CCCOc1ccc(-c2nnn(CC(=O)N3CCCC(C)C3)n2)cc1 (stereo not drawn),0%,15µM*,-2%,nt,-2%,nt
COc1ccc(-c2cc(C(=O)NC3CCCC3)no2)cc1,3.7µM*,2.1µM*,0.79µM*,nt,1.8µM*,nt
O=C(NC(=S)Nc1cccc([N+](=O)[O-])c1)c1ccccc1,14%,?,?,nt,4µM*,nt
CC(C)(C)c1nc2sc3c(c2c(=O)o1)CCCC3,3%,-7%,1%,-5%,2%,3%
C#CC(C)(C)NS(=O)(=O)c1cc(-c2nnc(Nc3ccc(C)cc3)c3ccccc23)ccc1C,nt,2.7µM*,nt,nt,nt,9%
Clc1ccc2nc3c4ccccc4cnn3c2c1,8.2µM*,1.9µM*,10%,?,-3%[1.84 µM],2.8µM*
CNc1ncc(C(=O)c2ccc(-c3ccccc3)cc2)s1,?,3µM*,2µM*,nt,2.5µM*,nt
Cn1c(N)c(C(=O)COC(=O)c2cc(-c3ccco3)nc3ccccc23)c(=O)n(C)c1=O,-7%,?,1%,-1%,-3%,-23%
